From PubChem
VDR inh: blocks the human vitamin D receptor; Potency, µM, for the others: max response, negative = inhibition, actives largely listed as inhibitors; P11473; VDR-SRC2-3 peptide fluorescence polarization, 2 h; 400,000 compounds, 0.93% hits; also: potency is read from the fitted curve at half-maximal effect; % is scaled to controls: 0 for no effect and ±100 for the full control effect
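VDR–SRC2-3 interaction, FP format. Cmpds 23 nl via pintool, brief spin, 2 h ambient incubation.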
TSHR antag: antagonists of human thyroid stimulating hormone receptor; TSHR-expressing cells, TSH-stimulated cAMP HTRF, 2 h; active compounds read low; activity change, negative = inhibition, % at 11.5 µM; 330,000 compounds, 0.2% hits; AID 504810;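 active = activity change below a set negative limit, meaning inhibition stronger than a set level, cut at about -70% in these data; inconclusive = activity change between two set negative limits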; also: % is scaled to controls: 0 for no effect and ±100 for the full control effect
Target sequence (P16473 whole entry, looked up): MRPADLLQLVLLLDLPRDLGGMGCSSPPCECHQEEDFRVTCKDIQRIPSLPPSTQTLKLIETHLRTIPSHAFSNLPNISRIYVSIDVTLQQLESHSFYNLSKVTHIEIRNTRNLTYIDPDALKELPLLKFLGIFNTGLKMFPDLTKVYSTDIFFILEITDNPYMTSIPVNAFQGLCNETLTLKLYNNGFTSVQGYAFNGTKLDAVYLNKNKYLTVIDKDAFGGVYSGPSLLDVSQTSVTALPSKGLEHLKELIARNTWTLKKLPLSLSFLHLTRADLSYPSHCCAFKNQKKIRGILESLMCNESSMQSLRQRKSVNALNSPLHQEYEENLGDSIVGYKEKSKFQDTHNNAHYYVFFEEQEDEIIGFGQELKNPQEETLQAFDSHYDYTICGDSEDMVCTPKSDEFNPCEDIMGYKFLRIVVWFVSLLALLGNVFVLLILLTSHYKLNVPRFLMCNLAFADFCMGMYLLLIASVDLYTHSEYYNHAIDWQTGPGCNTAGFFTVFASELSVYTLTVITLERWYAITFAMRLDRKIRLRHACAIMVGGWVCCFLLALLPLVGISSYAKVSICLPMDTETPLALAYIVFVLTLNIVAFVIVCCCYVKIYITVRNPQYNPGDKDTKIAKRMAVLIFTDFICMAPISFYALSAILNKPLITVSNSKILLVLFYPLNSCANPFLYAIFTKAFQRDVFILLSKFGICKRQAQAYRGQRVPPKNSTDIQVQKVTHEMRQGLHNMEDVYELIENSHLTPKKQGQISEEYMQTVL
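Freshly harvested TSHR cells receive pin-tooled compound, then EC80 TSH at 4nM final. After 2 hours at 37 deg C, antibody in lysis buffer and cAMP-d2 are added; 30 minutes at ambient temperature precede the HTRF read.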
Vif-A3G inh: blocks the Vif interaction with human APOBEC3G; Q9HC16; HeLa A3G-eYFP + Vif (tagged APOBEC3G with the HIV-1 protein that degrades it), YFP fluorescence, overnight; Potency, µM (highest dose often 46.1 µM), without a hit: top-dose activity, negative = active, most hits filed as inhibitors; 410,000 compounds, 0.076% hits; also: potency is read from the fitted curve at half-maximal effect; % is scaled to controls: 0 for no effect and ±100 for the full control effect; nearly all actives have a fitted effect of over 60% in size
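Read-out is eYFP fluorescence (Ex 488/Em 500-530) from Vif-expressing HeLa A3G-eYFP cells; more signal means A3G escaped Vif-mediated degradation. Cells plated overnight, compound pinned in, incubated overnight at 37 deg C.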
Vif-APOBEC3F blk: Vif-A3F binding inhibition | HeLa A3F-eYFP + Vif (tagged APOBEC3F with the HIV-1 protein that degrades it), YFP fluorescence increase | Potency, µM (series often up to 46.1 µM), without a hit: at the highest dose activity, negative = active | 390,000 compounds, 0.2% hits; also: potency is read from the fitted curve at half-maximal effect; % of control where 0% means no effect; nearly all actives have a fitted effect of over 65% in size
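Fluorescence increase (Ex 488/Em 500-530) after overnight compound treatment at 37 deg C flags inhibition of Vif-driven A3F-eYFP loss in stable HeLa A3F-eYFP/Vif cells seeded overnight beforehand.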
PLK1 PBD block: blocks phosphopeptide binding to human PLK1 polo-box domain. Plk1 PBD binding of FITC phosphopeptide, fluorescence polarization. Potency, µM, inactives show max response, negative = inhibition, usual class: inhibitors. 360,000 compounds, 2.8% hits. AID 720504; also: potency is read from the fitted curve at half-maximal effect; series mostly up to about 57 µM; % is scaled to controls: 0 for no effect and ±100 for the full control effect; nearly all actives have a fitted effect of over 65% in size
VDR confirm: inhibits human vitamin D receptor, primary hit validation | shares compounds with VDR inh | VDR-coactivator inhibition assay, qHTS confirmation | Potency, µM, actives largely listed as inhibitors | 840 compounds, 89% hits | AID 602199; also: potency is read from the fitted curve at half-maximal effect
VDR FP: confirmation of human VDR-coactivator binding inhibitors, fluorescein label; VDR-coactivator binding, fluorescein fluorescence polarization; 840 compounds, 48% hits; shares compounds with VDR inh; Potency, µM (top dose mostly 57.1 µM), inactives show top-dose activity change, negative = inhibition, hits mostly inhibitors; also: potency is read from the fitted curve at half-maximal effect
VDR bla reporter: confirmation of human vitamin D receptor inhibitors in reporter cells; shares compounds with VDR inh; VDR beta-lactamase reporter cells, FRET ratio; cells co-treated with VDR agonist LG190178; Potency, µM (top dose mostly 46.1 µM), inactives show at the top dose activity change, negative = inhibition, most hits filed as inhibitors; 840 compounds, 23% hits; also: potency is read from the fitted curve at half-maximal effect; % is scaled to controls: 0 for no effect and ±100 for the full control effect
VDR viability: counter-screen for vitamin D receptor inhibitors: cytotoxicity; Potency, µM (highest dose often 48.3 µM), for inactives: at the highest dose activity change, negative = cytotoxicity, actives largely listed as cytotoxic; cytotoxicity counter-screen, cell viability, qHTS; shares compounds with VDR inh; 840 compounds, 18% hits; AID 602204;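 also: potency is read from the fitted curve at half-maximal effect; plate controls were DMSO for no effect and high-concentration cycloheximide for full effect; nearly all actives have a fitted effect of over 75% in size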
TbPYK confirm: Trypanosoma brucei pyruvate kinase inhibition, cherry-pick confirmation; recombinant TbPYK, Kinase-Glo ATP luminescence; Potency, µM (titrated, usually from 76.9 µM), for inactives: at the highest dose activity change, negative = inhibition, usual class: inhibitors; shares compounds with PLK1 PBD block; AID 720569; 890 compounds, 67% hits; also: potency is read from the fitted curve at half-maximal effect; % is scaled to controls: 0 for no effect and ±100 for the full control effect; nearly all actives have a fitted effect of over 70% in size
TbPYK ADP-Glo: orthogonal confirmation of Trypanosoma brucei pyruvate kinase inhibitors; recombinant TbPYK, ADP-Glo luminescence, 60 min; shares compounds with PLK1 PBD block; 890 compounds, 62% hits; Potency, µM (titrated, usually from 76.9 µM), for inactives: top-dose activity change, negative = inhibition, most hits filed as inhibitors; also: potency is read from the fitted curve at half-maximal effect; % is scaled to controls: 0 for no effect and ±100 for the full control effect; nearly all actives have a fitted effect of over 75% in size
* marks the source's active call; other numbers are inactive results; ? = inconclusive; / = no result shown. Rows were chosen to be rich in hits. Some 3.1% of all compounds tested hit in one or more screens of this group. Unless noted, calls follow the shape of the dose curve; as a rule, active = well fitted curve in the direction sought with a large enough effect; inconclusive = small, poorly fitted or top-dose-only effect, or another doubt; inactive = no such curve, though single readings can be large; an effect the other way counts as inactive or inconclusive.

SMILES | VDR inh | TSHR antag | Vif-A3G inh | Vif-APOBEC3F blk | PLK1 PBD block | TbPYK confirm | TbPYK ADP-Glo | others
COc1cc2ccc(=O)oc2c(OC)c1OC | 0.6% | / | / | / | / | / | /
NC(=O)C1CC2(NC(=O)NC2=O)c2cc(F)ccc2O1 (stereo not given) | 11.5% | / | / | / | / | / | /
CC1(C)CC(=O)C(C(C2=C(O)CC(C)(C)CC2=O)c2ccc(Cl)c([N+](=O)[O-])c2)C(=O)C1 (stereo not given) | -0.1% | -9.2 | -1.4% | 1.2% | -10.5% | / | /
COc1cccc(-n2nnnc2SCC(=O)NCCc2ccc(OC)c(OC)c2)c1 | -9.0% | -4.8 | 0.6% | -8.8% | ? | / | /
Cc1ccc(-n2nnnc2C(Cl)(Cl)c2nnnn2-c2ccc(C)cc2)cc1 | 6.31µM* | -13.2 | -12.5% | -16.6% | 1.06µM* | 1.58µM* | 2.24µM* | VDR confirm=3.36*;VDR FP=?;VDR bla reporter=?;VDR viability=?
Cc1cc(C)c(C#N)c(SC2CCCCC2=O)n1 (stereo not given) | -0.7% | -8.0 | -2.1% | -4.3% | -13.5% | 14.1µM* | 17.8µM*
CCOc1ccc(-c2c(=O)n(O)c3ccccc3[n+]2[O-])cc1 | -6.0% | -7.3 | 0.5% | -5.0% | ? | ? | -14.6%
CCOc1ccc(N(CC)C(=O)COc2cc(=O)n(C)c3ccccc23)cc1 | -5.5% | -0.5 | -0.3% | 3.6% | -5.8% | / | /
CC(C)(C)OC(=O)N1CCCC1C(=O)NC1COC2CC(n3ccc(=O)[nH]c3=O)OC12 (stereo not given) | -10.5% | / | -0.2% | / | / | / | /
Cc1ccc(-c2cc(C(=O)Nc3cccnc3)c3ccccc3n2)o1 | -25.5% | -9.8 | -11.2% | -1.8% | ? | ? | -27.5%
CC(C)C1Nc2ccc(C(=O)O)cc2C2C=CCC21 (stereo not given) | ? | 7.3 | 0.4% | ? | ? | ? | ?
CCOc1ccc(CCNC(=O)CCCc2nnc3n(CC(C)C)c(=O)c4sccc4n23)cc1 | -4.1% | / | -1.0% | -1.5% | / | / | /
O=C(O)C1OC(Oc2cc3oc(-c4ccccc4)cc(=O)c3c(O)c2O)C(O)C(O)C1O (stereo not given) | -9.0% | 18.0 | 2.1% | 5.2% | 3.5% | 2.82µM* | 2.82µM*
COc1cc(/C=C2/C(=O)c3cccc([N+](=O)[O-])c3C2=O)c(Br)cc1O | 20µM* | 4.0 | -6.8% | -0.2% | 1.5µM* | 25.1µM* | -17.3% | VDR confirm=7.52*;VDR FP=3.16µM*;VDR bla reporter=?;VDR viability=?
CC1CC(C)CN(C(=O)c2nn(C)c3c2CSc2ccccc2-3)C1 (stereo not given) | -16.1% | -2.7 | 5.0% | 12.1% | -3.9% | / | /
